This note sets out measurements from PubChem BioAssay (NCI).

Compounds without any hit were thinned out: in the full panel of roughly 83,000, 20% have a hit.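 Plates (96-well) were seeded with cells, treated with compound at one concentration, and incubated for 48 hours before percent growth was determined.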 Unmarked numbers belong to inactive results. Active and inactive are the calls of the source. Rule for the calls: active = growth percent below 10; inactive = the rest.

Test systems include SR leukemia; RPMI-8226 leukemia; OVCAR-8 ovarian; OVCAR-5 ovarian; OVCAR-4 ovarian; SK-OV-3 ovarian; IGROV1 ovarian; HS 578T breast; NCI/ADR-RES ovarian; OVCAR-3 ovarian.
Common to all, as to test: NCI-60 one-dose screen, 48 h (100 = growth as untreated, 0 = no growth, -100 = all killed)
Details in all cases: 10 µM unless noted

With `CCc1cc2c(cc1Cl)nc1c(=O)[nH]c(=O)nc-1n2CCOCC(C)(C)C`, the growth in the experiment on SR leukemia is 35.8%; in the experiment with RPMI-8226 leukemia, 68.5%; in the experiment on OVCAR-8 ovarian it was 72.2%; in the experiment with OVCAR-5 ovarian, 119%; in the experiment on OVCAR-4 ovarian, 52.5%; in the experiment with SK-OV-3 ovarian it was 110%. Further, the growth is 60.3% in the experiment on IGROV1 ovarian, 101% with HS 578T breast and 79.2% in the experiment with NCI/ADR-RES ovarian.

With `O=C(Nc1ccc(N2CCOCC2)cc1)Nc1ccc2c(ccn2C(=O)c2cccc(F)c2)c1`, the growth is 71.8% with SR leukemia; 58.5% in the experiment on RPMI-8226 leukemia; 58.3% in the experiment with OVCAR-8 ovarian; 99.3% with OVCAR-5 ovarian; 82.6% in the experiment with OVCAR-4 ovarian; 111% in the experiment with SK-OV-3 ovarian. Further, the growth is 82.7% in the experiment with OVCAR-3 ovarian, 21.7% with HS 578T breast and 74.2% with NCI/ADR-RES ovarian.

On to `COC(=O)CCSC1=C(C)C(=O)c2ccccc2C1=O`, for which the growth in the experiment with SR leukemia is 71%; in the experiment on RPMI-8226 leukemia, 45.3%; in the experiment on OVCAR-8 ovarian, 85.8%; in the experiment with OVCAR-5 ovarian, 104%; with OVCAR-4 ovarian, 75.6%; in the experiment with SK-OV-3 ovarian, 97.7%. Also, the growth in the experiment with OVCAR-3 ovarian is 69%; in the experiment on HS 578T breast, 91.8%; in the experiment on NCI/ADR-RES ovarian, 83.5%.

`NS(=O)(=O)c1ccc(Nc2nc(N/N=C/C=C/c3ccccc3)nc(Nc3ccccc3)n2)cc1`: the growth is 14.9% in the experiment with SR leukemia; 28.5% in the experiment on RPMI-8226 leukemia; 50% in the experiment with OVCAR-8 ovarian; 99.2% with OVCAR-5 ovarian; 49.6% in the experiment on OVCAR-4 ovarian; 78.3% in the experiment with SK-OV-3 ovarian. The growth with HS 578T breast was 39.7%; in the experiment with NCI/ADR-RES ovarian, 91.1%.

Take `CNC(=O)c1cc(-n2ccc3cc(NC(=O)Nc4ccc(N5CCN(C)CC5)c(C(F)(F)F)c4)ccc32)ccn1`: the growth in the experiment on SR leukemia is -32.6% (active); with RPMI-8226 leukemia it was -11.2% (active); in the experiment on OVCAR-8 ovarian it was 97.7%; with OVCAR-5 ovarian, 90%; with OVCAR-4 ovarian it was 84.5%; in the experiment on SK-OV-3 ovarian it was 105%. The growth in the experiment with HS 578T breast was 67%; in the experiment with NCI/ADR-RES ovarian it was 98%.

On to `O=[N+]([O-])c1ccc(NC(=S)NNC(=S)Nc2ccc(F)cc2)cc1`, for which the growth in the experiment on SR leukemia was 91%; in the experiment on RPMI-8226 leukemia, 85.6%; in the experiment on OVCAR-8 ovarian, 91.7%; in the experiment with OVCAR-5 ovarian, 89.9%; in the experiment on OVCAR-4 ovarian, 95.7%; in the experiment with SK-OV-3 ovarian, 116%. For the same compound, the growth in the experiment on HS 578T breast was 102%; in the experiment with NCI/ADR-RES ovarian, 84.2%.

As for `CN1CCN(Cc2ccc(NC(=O)c3cncc(C#Cc4cnc5ccc(N6CCOCC6)nn45)c3)cc2C(F)(F)F)CC1`, the growth in the experiment on SR leukemia is -28.4% (active); with RPMI-8226 leukemia it was -23.9% (active); in the experiment with OVCAR-8 ovarian, -37.6% (active); with OVCAR-5 ovarian, -20.4% (active); in the experiment on OVCAR-4 ovarian it was -19.7% (active); in the experiment on SK-OV-3 ovarian, -31.9% (active). Also, the values for the growth with IGROV1 ovarian, in the experiment with HS 578T breast and in the experiment on NCI/ADR-RES ovarian were -32.8% (active), -27.8% (active) and -15.8% (active), respectively.

On to `O=C(/C=C/c1cccc(F)c1)c1cccc(OCCCOc2cccc(C(=O)/C=C/c3cccc(F)c3)c2)c1`, for which the growth is 6.17% (active) in the experiment on SR leukemia; -15.7% (active) in the experiment with RPMI-8226 leukemia; 67.6% in the experiment with OVCAR-8 ovarian; 77.8% with OVCAR-5 ovarian; 75.3% in the experiment on OVCAR-4 ovarian; 124% with SK-OV-3 ovarian. In addition, the growth in the experiment with OVCAR-3 ovarian is 74.9%; in the experiment with HS 578T breast, 93.8%; with NCI/ADR-RES ovarian, 90.1%.

On to `CC1=C(C)C(=O)C(Nc2ccc3c(c2)OCO3)=C(Br)C1=O`, for which the growth is 56.9% with SR leukemia; 71% in the experiment on RPMI-8226 leukemia; 98.3% in the experiment on OVCAR-8 ovarian; 116% in the experiment on OVCAR-5 ovarian; 60.3% in the experiment on OVCAR-4 ovarian; 87.6% in the experiment on SK-OV-3 ovarian. In addition, the values for the growth in the experiment on OVCAR-3 ovarian, in the experiment with HS 578T breast and in the experiment with NCI/ADR-RES ovarian were 104%, 99.7% and 97.4%, respectively.

Turning to `NNc1nnc2nc(Nc3ccccc3)nc(Nc3ccc(S(N)(=O)=O)cc3)n12`, the growth is 93.3% in the experiment with SR leukemia; 99.4% in the experiment on RPMI-8226 leukemia; 107% in the experiment with OVCAR-8 ovarian; 103% in the experiment on OVCAR-5 ovarian; 112% in the experiment with OVCAR-4 ovarian; 113% with SK-OV-3 ovarian. The growth with OVCAR-3 ovarian is 110%; in the experiment on HS 578T breast, 99.6%; in the experiment with NCI/ADR-RES ovarian, 99.6%.

With `Cc1ccccc1Nc1nc(SC(C)C)nc(-c2ccccc2)c1C#N`, the growth in the experiment with SR leukemia was 89.6%; in the experiment on RPMI-8226 leukemia it was 83.8%; in the experiment on OVCAR-8 ovarian it was 19.9%; in the experiment with OVCAR-5 ovarian it was 71.9%; in the experiment on OVCAR-4 ovarian it was 13.4%; in the experiment on SK-OV-3 ovarian, 94.3%. The growth in the experiment with IGROV1 ovarian was -50.3% (active); with HS 578T breast, 63.1%; in the experiment on NCI/ADR-RES ovarian it was 34.7%.

Consider `NC(=O)n1c(=O)n(-c2cccc(C(F)(F)F)c2)c(=O)c2cc(-c3ccc(F)cc3F)ccc21`, for which the growth was 4.71% (active) in the experiment on SR leukemia; -30.6% (active) with RPMI-8226 leukemia; 8.4% (active) in the experiment with OVCAR-8 ovarian; 43.7% in the experiment on OVCAR-5 ovarian; 28.4% in the experiment with OVCAR-4 ovarian; -12.9% (active) in the experiment on SK-OV-3 ovarian. For the same compound, the growth in the experiment with HS 578T breast is -6.46% (active); in the experiment with NCI/ADR-RES ovarian, 2.36% (active).

Consider `NC(N)=NS(=O)(=O)c1ccc(N=Nc2c(N)nn(-c3ccc([N+](=O)[O-])cc3[N+](=O)[O-])c2N)cc1`, for which the growth is 107% with SR leukemia; 99.1% in the experiment with RPMI-8226 leukemia; 100% in the experiment with OVCAR-8 ovarian; 106% in the experiment on OVCAR-5 ovarian; 104% in the experiment on OVCAR-4 ovarian; 91.4% in the experiment on SK-OV-3 ovarian. Moreover, the growth with IGROV1 ovarian is 103%; with HS 578T breast, 97.9%; in the experiment on NCI/ADR-RES ovarian, 99.3%.
